Source: PubChem BioAssay (NCATS)
Records with an inconclusive call do not appear. Unmarked numbers belong to inactive results. Active and inactive are the calls of the source. Calls follow the shape of the dose curve; as a rule, active = well fitted curve in the direction sought with a large enough effect; inconclusive = small, poorly fitted or top-dose-only effect, or another doubt; inactive = no such curve, though single readings can be large; an effect the other way counts as inactive or inconclusive.

tested on: not listed separately; assay: Primary qHTS for inhibitors of La Crosse Virus (LACV) - induced cell death in SH-SY5Y cells (AID 1508616); settings: SH-SY5Y LACV cytopathicity rescue, ATP luminescence, 6 d; series mostly up to 4.29 µM; activity change: at the top concentration; also: potency is read from the fitted curve at half-maximal effect;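 as to activity change: top concentration of the series differs between compounds; 0% = infected DMSO wells and 100% = uninfected DMSO wells; higher means more rescue of cells from virus-induced death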
How it was run: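 Cytopathicity rescue screen: compounds pinned onto SH-SY5Y cells, which are then infected with LACV (MOI 0.01) and held 6 days at 37C. Percent activity is scaled between infected DMSO control and uninfected DMSO control.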

Compared with CCCCCCCCCCCCCCCCCC(=O)OCC(O)CO (stereo not given), CCC(=O)c1c(O)cc(O)cc1O is higher in “activity change” value: 8.12% for the first, 12.1% for the second.

First: C[C@@H]1CN(CCCn2c3ccccc3c3ccccc32)C[C@H](C)N1
Second: CC(C)=CCC1C(=O)N(c2ccccc2)N(c2ccccc2)C1=O
The “activity change” value of the first is lower: -22.2% for the first, -3.57% for the second.

Compared with Cc1onc(-c2c(Cl)cccc2Cl)c1C(=O)N[C@@H]1C(=O)N2[C@@H]1SC(C)(C)[C@@H]2C(=O)O, O=C(Nc1ccc(Oc2ccc(Cl)cc2)c(Cl)c1)c1cc(I)cc(I)c1O is lower in “activity change” value: 49.2% for the first, 15.6% for the second.

Going from C/C=C(/C(=C/C)c1ccc(O)cc1)c1ccc(O)cc1 to CN(C)CC/C=C1/c2ccccc2COc2ccc(CC(=O)O)cc21, the “activity change” value falls from 26.8% to -2.47%.

Compared with Cc1c(C(N)=O)cc([N+](=O)[O-])cc1[N+](=O)[O-], CN(C)/N=N/c1nc[nH]c1C(N)=O is lower in “activity change” value: 9.22% for the first, -1.28% for the second.

With CN1[C@@H]2CC[C@H]1CC(OC(=O)c1c[nH]c3ccccc13)C2 (stereo not given in full) the “activity change” value was 13.4%.

First: CC(=O)O[C@H]1C[C@@H]2CC[C@@H]3[C@H](CC[C@@]4(C)[C@H]3C[C@H]([N+]3(C)CCCCC3)[C@@H]4OC(C)=O)[C@@]2(C)C[C@@H]1[N+]1(C)CCCCC1
Second: C[N+]1(CCCCC[N+]2(C)CCCC2)CCCC1
The “activity change” value of the first is lower: -3% [at 9.63 µM] for the first, 0.911% [at 9.63 µM] for the second.

Going from CNCCC(Oc1ccccc1C)c1ccccc1 (stereo not given) to CC(CCc1ccccc1)NCC(O)c1ccc(O)c(C(N)=O)c1 (stereo not given), the “activity change” value rises from -3.59% [at 9.63 µM] to -0.962% [at 9.63 µM].

Compared with C1CCc2nnnn2CC1, COC(=O)[C@H]1[C@H]2C[C@H]3c4[nH]c5ccccc5c4CCN3C[C@H]2CC[C@@H]1O is higher in “activity change” value: -5.31% [at 9.63 µM] for the first, 41.5% [at 9.63 µM] for the second.

Compared with CCCC1O[C@@H]2C[C@H]3[C@@H]4CCC5=CC(=O)C=C[C@]5(C)[C@H]4[C@@H](O)C[C@]3(C)[C@]2(C(=O)CO)O1 (stereo not given in full), CC[C@H](C)C(=O)O[C@H]1CCC=C2C=C[C@H](C)[C@H](CC[C@@H]3C[C@@H](O)CC(=O)O3)[C@H]21 is lower in “activity change” value: 2.16% [at 9.63 µM] for the first, -37.6% [at 9.63 µM] for the second.

Going from C[C@]12CC[C@@H]3c4ccc(O)cc4CC[C@H]3[C@@H]1CC[C@@H]2O to CN1C2CCC1CC(OC(=O)c1c[nH]c3ccccc13)C2 (stereo not given), the “activity change” value rises from -15.4% [at 9.63 µM] to 10.1% [at 9.63 µM].

First: N[C@@H](Cc1cnc[nH]1)C(=O)O
Second: N[C@H](CO)C(=O)O
The “activity change” value of the first is lower: 8.19% [at 9.63 µM] for the first, 15.8% [at 9.63 µM] for the second.

First: CC(C)COC(=O)OCN1C(=O)CN(CCN2CC(=O)N(COC(=O)OCC(C)C)C(=O)C2)CC1=O
Second: CC(C)C[C@H]1C(=O)N2CCC[C@H]2[C@]2(O)O[C@](NC(=O)[C@@H]3C=C4c5cccc6[nH]c(Br)c(c56)C[C@H]4N(C)C3)(C(C)C)C(=O)N12
The “activity change” value of the first is lower: -28.3% [at 9.63 µM] for the first, 3.83% [at 9.63 µM] for the second.

Compared with COc1cc(NS(C)(=O)=O)ccc1Nc1c2ccccc2nc2ccccc12, O=C(O)c1cc2cc(Cc3cccnc3)ccc2o1 is higher in “activity change” value: -95% [at 9.63 µM] for the first, -8.79% [at 9.63 µM] for the second.

Going from CCCn1c(=O)[nH]c(=O)c2[nH]cnc21 to C[C@@H]1C(=O)NC2=Nc3cccc(Cl)c3CN21, the “activity change” value rises from -0.0489% [at 9.63 µM] to 15.8% [at 9.63 µM].

Going from CCC(NC(C)C)C(O)c1ccc(O)c(O)c1 (stereo not given) to Nc1cc(Cl)c(NC2=NCCN2)c(Cl)c1, the “activity change” value rises from -18.4% [at 9.63 µM] to 2.4% [at 9.63 µM].

Going from CC1(C)CCC(NC(=O)[C@@H](N)CCC(=O)O)CC1 to O=C1CCC(c2ccc(-n3ccnc3)cc2)=NN1, the “activity change” value falls from -6.33% [at 9.63 µM] to -7.54% [at 9.63 µM].

With COc1cc2c(cc1O)CC[C@@H]1[C@@H]2CC[C@]2(C)[C@@H](O)CC[C@@H]12 the Potency was 0.631 µM (active).

biological target: Calcium and integrin-binding protein 1 (Homo sapiens) (UniProt Q99828); assay: Validation qHTS for Identification of Calcium Integrin Binding protein 1 (CIB1) Competitor (AID 1508618); settings: CIB1-GST / FITC-alphaIIb peptide fluorescence polarization; series mostly up to 114 µM; activity change, negative = inhibition: at the top concentration; also: % is scaled to controls: 0 for no effect and ±100 for the full control effect
How it was run: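 CIB1-GST (1 uM final) incubated 15 min at room temperature with compounds (up to 114 uM), then FITC-labelled alphaIIb peptide (100 nM) added. FP read (Ex 480/Em 540) after 15 min, pH 7.4 buffer containing 5 mM CaCl2.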

Calcium and integrin-binding protein 1 (Homo sapiens), sequence (Q99828 whole entry, looked up): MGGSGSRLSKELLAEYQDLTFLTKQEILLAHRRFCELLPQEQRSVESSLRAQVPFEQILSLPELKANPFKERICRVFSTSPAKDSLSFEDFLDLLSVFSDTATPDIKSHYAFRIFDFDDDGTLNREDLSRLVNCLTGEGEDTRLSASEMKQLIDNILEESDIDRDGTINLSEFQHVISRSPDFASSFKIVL

First: CC(=O)O[C@H]1C[C@@H]2CC[C@@H]3[C@H](CC[C@@]4(C)[C@H]3C[C@H]([N+]3(C)CCCCC3)[C@@H]4OC(C)=O)[C@@]2(C)C[C@@H]1[N+]1(C)CCCCC1
Second: C[N+]1(CCCCC[N+]2(C)CCCC2)CCCC1
The “activity change, negative = inhibition” value of the first is lower: 3.38% for the first, 4.45% for the second.

Compared with CNCCC(Oc1ccccc1C)c1ccccc1 (stereo not given), CNCCC=C1c2ccccc2CCc2ccccc21 is higher in “activity change, negative = inhibition” value: 1.11% for the first, 10.9% for the second.

First: C1CCc2nnnn2CC1
Second: O=C1CCC(c2ccc(-n3ccnc3)cc2)=NN1
The “activity change, negative = inhibition” value of the first is lower: 2.97% for the first, 9.73% for the second.

First: CCCC1O[C@@H]2C[C@H]3[C@@H]4CCC5=CC(=O)C=C[C@]5(C)[C@H]4[C@@H](O)C[C@]3(C)[C@]2(C(=O)CO)O1 (stereo not given in full)
Second: CC[C@H](C)C(=O)O[C@H]1CCC=C2C=C[C@H](C)[C@H](CC[C@@H]3C[C@@H](O)CC(=O)O3)[C@H]21
The “activity change, negative = inhibition” value of the first is higher: 2.12% for the first, -3.58% for the second.

Compared with N[C@@H](Cc1cnc[nH]1)C(=O)O, N[C@H](CO)C(=O)O is higher in “activity change, negative = inhibition” value: 2.08% for the first, 12.3% for the second.

Going from CC(C)COC(=O)OCN1C(=O)CN(CCN2CC(=O)N(COC(=O)OCC(C)C)C(=O)C2)CC1=O to CC(C)C[C@H]1C(=O)N2CCC[C@H]2[C@]2(O)O[C@](NC(=O)[C@@H]3C=C4c5cccc6[nH]c(Br)c(c56)C[C@H]4N(C)C3)(C(C)C)C(=O)N12, the “activity change, negative = inhibition” value falls from 8.22% to -15.8%.

Going from CCCn1c(=O)[nH]c(=O)c2[nH]cnc21 to C[C@@H]1C(=O)NC2=Nc3cccc(Cl)c3CN21, the “activity change, negative = inhibition” value rises from 1.47% to 7.9%.

Going from O=C(O)c1cc2cc(Cc3cccnc3)ccc2o1 to CC(CCc1ccccc1)NCC(O)c1ccc(O)c(C(N)=O)c1 (stereo not given), the “activity change, negative = inhibition” value rises from 5.19% to 10.4%.

Compared with CN1C2CCC1CC(OC(=O)c1c[nH]c3ccccc13)C2 (stereo not given), COc1cc2c(cc1O)CC[C@@H]1[C@@H]2CC[C@]2(C)[C@@H](O)CC[C@@H]12 is higher in “activity change, negative = inhibition” value: 1.48% for the first, 6.82% for the second.

First: CCC(NC(C)C)C(O)c1ccc(O)c(O)c1 (stereo not given)
Second: Nc1cc(Cl)c(NC2=NCCN2)c(Cl)c1
The “activity change, negative = inhibition” value of the first is lower: -2.48% for the first, 3.83% for the second.

With CC1(C)CCC(NC(=O)[C@@H](N)CCC(=O)O)CC1 the “activity change, negative = inhibition” value was 9.43%.
